Results from PubChem BioAssay (Tox21).
Several values for one entry are separate records, joined by “and”; a condition that tells them apart may be missing. Identical values can stand only once. Inconclusive results are not listed. Where a call stands in place of a potency, no number is given. Activity calls are given as the source filed them. Unless noted, the call rests on the fitted dose curve; in most records, active means well fitted curve in the direction sought with a large enough effect in the repeat runs; inconclusive means weak or mixed curves; inactive means no such curve, though single readings can be large; an effect the other way counts as inactive or inconclusive.

How the values were obtained:
[1] = qHTS assay to identify small molecule antagonists of the androgen receptor (AR) signaling pathway using the MDA cell line in the presence of 0.5 nM R1881 - cell viability counter screen (AID 1259242); further: nearly all actives have a fitted effect of over 45% in size; further: potency means the concentration at half of the fitted maximal effect
Outline: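 MDA-kb2 cells (MMTV-luciferase, AR/GR responsive) were treated with compounds plus 0.5 nM R1881 (final) for 16 hr at 37C, 0% CO2. Viability was then read in the same wells as live-cell protease fluorescence (CellTiter-Fluor, 30 min).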

[2] = biological target: Estrogen receptor (Homo sapiens) (UniProt P03372); assay: qHTS assay to identify small molecule antagonists of the estrogen receptor alpha (ER-alpha) signaling pathway using the BG1 cell line in the presence of 0.1 nM 17-beta-estradiol (AID 1259244); further: nearly all actives have a fitted effect of over 50% in size; further: potency means the concentration at half of the fitted maximal effect
Outline: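 VM7Luc4E2 cells (endogenous full-length ER-alpha, 4×ERE-luciferase), kept 5 days in phenol red-free, charcoal-stripped FBS medium; 4,000 cells/well. Compounds added with 0.1 nM (final) 17beta-estradiol, 22 hr at 37C; luminescence read with ONE-Glo after 30 min.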

[3] = qHTS assay to identify small molecule HDAC inhibitors (AID 1259364); further: top concentration of the series differs between compounds; nearly all actives have a fitted effect of over 45% in size
Outline: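 Wild-type HCT-116 cells, plated overnight at 37 C, exposed to compounds 2 hr at 37 C; luminogenic HDAC-Glo substrate then added 30 min at room temperature. Luminescence reports relative endogenous class I/II HDAC activity.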

[4] = qHTS assay to identify small molecule agonists of the sonic hedgehog signaling (Shh) pathway - cell viability counter screen (AID 1259366); further: nearly all actives have a fitted effect of over 50% in size; further: potency means the concentration at half of the fitted maximal effect
Outline: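 Cells are plated at 2,000 per well and left 4hr at 37C, 5% CO2 before compound addition. After 23hr of treatment, CellTiter-Fluor reagent is added for 1hr at 37C and fluorescence is measured.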

[5] = qHTS assay to identify small molecule agonists of the sonic hedgehog signaling (Shh) pathway (AID 1259368; calls by dose curve;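 further: NIH/3T3-derived 3T3Gli1-Luc cells carrying a stable Gli1-driven firefly luciferase reporter; series mostly up to about 92 µM; nearly all actives have a fitted effect of over 15% in size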)
Outline: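 NIH/3T3-derived 3T3Gli1-Luc cells with stably integrated Gli1-driven firefly luciferase, 2,000 cells/well, compounds added after 4 hr. Incubated 24 hr at 37C, 5% CO2; luminescence read after 30 min with luciferase reagent at room temperature.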

[6] = qHTS assay to identify small molecule antagonists of the sonic hedgehog signaling (Shh) pathway (AID 1259369; calls by dose curve; further: nearly all actives have a fitted effect of over 45% in size; further: potency means the concentration at half of the fitted maximal effect)
Outline: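 NIH/3T3-derived Gli1-Luc reporter cells plated 4 h, dosed with compound, then stimulated with conditioned medium for 24 h at 37 C. Firefly luciferase luminescence read after 30 min with detection reagent at room temperature.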

[7] = qHTS assay to identify small molecule HDAC inhibitors - cell viability counter screen (AID 1259365); further: nearly all actives have a fitted effect of over 50% in size; further: potency means the concentration at half of the fitted maximal effect
Outline: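 Counter screen in wild-type HCT-116 cells: compounds dissolved in DMSO are pin-transferred onto overnight-plated cells and left 2hr at 37C. ATP-based CellTiter-Glo luminescence then measures viable cells.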

[8] = qHTS assay to identify small molecule antagonists of the sonic hedgehog signaling (Shh) pathway - cell viability counter screen (AID 1259367); further: nearly all actives have a fitted effect of over 55% in size; further: potency means the concentration at half of the fitted maximal effect
Outline: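 Cells: 3T3 Gli1-Luc, 2,000/well, 4 hr pre-incubation. Compounds in DMSO, then conditioned medium. Incubation 24 hr, 37C, 5% CO2. CellTiter-Fluor at 23 hr, 1 hr, fluorescence.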

[9] = qHTS assay to identify small molecule phospholipidosis (PLD) inducers (AID 1259344; active means well fitted curve in the direction sought with a large enough effect; an effect the other way counts as inactive or inconclusive)
Outline: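 Phospholipidosis is scored by imaging LipidTOX-stained pits in HepG2 cells exposed to compound for 24 h at 37 C; pit counts and integrated intensities per well and per cell serve as outputs.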

Sequence of Estrogen receptor (Homo sapiens) (P03372 whole entry, looked up): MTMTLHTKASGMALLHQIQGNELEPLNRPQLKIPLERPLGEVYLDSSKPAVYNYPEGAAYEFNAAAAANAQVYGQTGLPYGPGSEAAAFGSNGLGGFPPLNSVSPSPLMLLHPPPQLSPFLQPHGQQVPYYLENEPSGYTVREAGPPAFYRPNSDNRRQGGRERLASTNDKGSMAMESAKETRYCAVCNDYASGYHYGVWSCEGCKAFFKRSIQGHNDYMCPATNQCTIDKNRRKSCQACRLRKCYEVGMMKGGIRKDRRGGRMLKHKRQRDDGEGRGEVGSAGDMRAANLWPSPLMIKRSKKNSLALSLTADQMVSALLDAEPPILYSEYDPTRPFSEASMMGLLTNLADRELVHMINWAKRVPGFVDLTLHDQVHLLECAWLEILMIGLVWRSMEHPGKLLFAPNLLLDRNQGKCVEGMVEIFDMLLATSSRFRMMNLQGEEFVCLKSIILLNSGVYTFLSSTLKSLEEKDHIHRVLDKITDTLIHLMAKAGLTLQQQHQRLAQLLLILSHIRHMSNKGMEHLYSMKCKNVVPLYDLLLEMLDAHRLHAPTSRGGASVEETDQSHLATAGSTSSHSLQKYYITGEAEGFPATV

Row | Structure (SMILES) | Potency [1] | Potency [2] | Potency [3] | Potency [4] | Potency [5] | Potency [6] | Potency [7] | Potency [8] | Potency [9]
1 | C[C@]12CC[C@H]3C(=CCc4cc(O)ccc43)[C@@H]1CCC2=O | inactive | inactive | inactive | inactive | inactive | 21.7 µM (active) |  |  | 
2 | CCN(CC)CCOC(=O)C1(C2CCCCC2)CCCCC1 | inactive | inactive | inactive |  | inactive |  | inactive | inactive | 
3 | CC(COC(=O)c1ccccc1)OC(=O)c1ccccc1 (stereo not drawn) | inactive | inactive |  | inactive | inactive |  | inactive | inactive | 
4 | OCCN1CN(CCO)CN(CCO)C1 | inactive | inactive |  | inactive | inactive |  | inactive | inactive | 
5 | Cn1cnc2ncnc(N)c21 | inactive | inactive | inactive | inactive | inactive | inactive | inactive | inactive | 
6 | COc1cccc(CCc2ccccc2OCC(CN(C)C)OC(=O)CCC(=O)O)c1 (stereo not drawn) | inactive | inactive | inactive |  | inactive | 16.8 µM (active) | inactive | inactive | 
7 | CCCCCCCC/C=C\CCCCCCCC(=O)OCCOC(=O)CCCCCCC/C=C\CCCCCCCC | inactive | inactive | inactive | inactive | inactive | inactive |  | inactive | 
8 | Cc1cc(=O)[nH]c(=O)[nH]1 | inactive | inactive | inactive | inactive | inactive | inactive | inactive | inactive | 
9 | CC(C)c1ccccc1N | inactive | inactive | inactive | inactive | inactive | inactive |  | inactive | 
10 | CCCCCCCCCCCCOC(=O)c1cc(O)c(O)c(O)c1 | 60.9 µM (active) | 30.5 µM (active) and 34.4 µM (active) | inactive | 43.1 µM (active) |  | 1.21 µM (active) and 2.17 µM (active) | inactive | 34.2 µM (active) and 6.11 µM (active) | 
11 | COC(=O)CC#N | inactive | inactive | inactive | inactive | inactive | inactive | inactive | inactive | 
12 | CC(=O)Oc1ccc(C2(c3ccc(OC(C)=O)cc3)Oc3ccccc3NC2=O)cc1 | inactive | inactive | inactive | inactive | inactive | 8.41 µM (active) | inactive |  | 
13 | CC(C)(C)C1=CC(=O)C=C(C(C)(C)C)C1=O | inactive | inactive | inactive | inactive | inactive | inactive | inactive | inactive | 
14 | CN(Cc1cc(Br)cc(Br)c1N)C1CCCCC1 | inactive | inactive |  | inactive | inactive | inactive | inactive | inactive | 
15 | CCCCCCCCCCCCCc1ccccc1 | inactive | inactive | inactive | inactive | inactive | inactive | inactive | inactive | 
16 | CCCCCCCC(C)=O | inactive | inactive | inactive | inactive | inactive | inactive |  | inactive | 
17 | CNC(=O)c1cc(Oc2ccc(NC(=O)Nc3ccc(Cl)c(C(F)(F)F)c3)cc2)ccn1 | 26.6 µM (active) | 26.6 µM (active) | inactive |  | inactive | 26.6 µM (active) | inactive |  | 
18 | CCCCCCCCCCCCCOP(=O)(O)O | inactive | inactive | inactive | inactive | inactive | inactive | inactive | inactive | 
19 | COc1cccc(O)c1 | inactive | inactive | inactive | inactive | inactive | inactive | inactive | inactive | 
20 | CCOCN(C(=O)CS(=O)(=O)O)c1c(C)cccc1CC | inactive | inactive | inactive | inactive | inactive | inactive | inactive | inactive | 
21 | CCCCCCCC/C=C\CCCCCCCC(=O)N(C)CC(=O)O | inactive | inactive | inactive | inactive | inactive | inactive | inactive | inactive | 
22 | CCN(CC)CCCN(c1ccccc1)C1Cc2ccccc2C1 | inactive | inactive | inactive | inactive | inactive | 15 µM (active) |  | inactive | 
23 | CCCCOC(=O)C(C)CC (stereo not drawn) | inactive | inactive | inactive | inactive | inactive |  |  | inactive | 
24 | CCc1c(C(=O)O)c(=O)cnn1-c1ccc(Cl)cc1 | inactive |  | inactive | inactive | inactive | inactive | inactive | inactive | 
25 | C=C[C@](C)(O)CC[C@@H]1[C@@]2(C)CCCC(C)(C)[C@@H]2CC[C@@]1(C)O | inactive | 61.1 µM (active) |  |  | inactive |  | inactive |  | 
26 | C=C(C)C(=O)OCCC[Si](Cl)(Cl)Cl | inactive |  | inactive | inactive | inactive |  | inactive | inactive | 
27 | CC(C)(c1cc(Br)c(O)c(Br)c1)c1cc(Br)c(O)c(Br)c1 | inactive |  | inactive | inactive | inactive | 60.9 µM (active) and 64.9 µM (active) | inactive | inactive | 
28 | CN(C)CCCN1c2ccccc2CCc2ccccc21 | inactive |  | inactive | inactive | inactive | 8.63 µM (active) and 4.73 µM (active) | inactive | inactive | 

Row | Structure (SMILES) | Potency [1] | Potency [2] | Potency [3] | Potency [4] | Potency [5] | Potency [6] | Potency [7] | Potency [8] | Potency [9]
29 | O=C(O)CCCCCCC(=O)O | inactive |  | inactive | inactive | inactive | inactive | inactive | inactive | 
30 | C(=C/c1ccccc1)/c1ccccc1 | inactive |  | inactive | inactive | inactive | inactive | inactive | inactive | 
31 | O=C1c2c(O)ccc([N+](=O)[O-])c2C(=O)c2c([N+](=O)[O-])ccc(O)c21 | 27.1 µM (active) | 27.1 µM (active) |  | 17.1 µM (active) | inactive | 1.52 µM (active) | 21.5 µM (active) | 10.8 µM (active) | 
32 | CN1[C@@H]2CC[C@H]1CC(OC(=O)C(CO)c1ccccc1)C2 (stereo partly drawn) | inactive |  | inactive | inactive |  |  | inactive | inactive | 
33 | O=C1c2c(O)ccc(O)c2C(=O)c2c(NCCNCCO)ccc(NCCNCCO)c21 | 21.1 µM (active) |  | inactive | 21.1 µM (active) | inactive | 0.0473 µM (active) | inactive | 23.7 µM (active) | 
34 | OCCC(O)CO (stereo not drawn) | inactive |  | inactive | inactive | inactive |  | inactive | inactive | 
35 | Clc1ccccc1CN1CCc2sccc2C1 | inactive |  | inactive | inactive | inactive | inactive | inactive | inactive | 
36 | CCCCCCOc1ccc(O)cc1 | inactive | inactive |  | inactive | inactive | inactive | inactive |  | 
37 | ClC/C=C\CCl | inactive |  | inactive | inactive | inactive |  | inactive | inactive | 
38 | Clc1ccc(C(c2ccccc2Cl)C(Cl)Cl)cc1 (stereo not drawn) | inactive |  | inactive | inactive | inactive | inactive | inactive | inactive | 
39 | C=CC(C)C#N (stereo not drawn) | inactive |  | inactive | inactive | inactive | inactive | inactive | inactive | 
40 | CCCCCCCCCCCC(=O)N(CC)CC | inactive |  | inactive | inactive | inactive | inactive | inactive | inactive | 
41 | O=Nc1ccc(NO)cc1 | inactive | 50.5 µM (active) |  |  |  | 14.2 µM (active) | inactive |  | 
42 | Cc1occc1SSc1ccoc1C | inactive |  | inactive | inactive | inactive |  | inactive | inactive | 
43 | O=C1Nc2ccc(Cl)cc2[C@@](C#CC2CC2)(C(F)(F)F)O1 | inactive |  | inactive | inactive | inactive |  | inactive | inactive | 
44 | CCNc1nc(NC(C)CC)nc(OC)n1 (stereo not drawn) | inactive |  | inactive | inactive | inactive | 30.6 µM (active) | inactive | inactive | 
45 | Cc1c(-c2ccc(O)cc2)n(Cc2ccc(OCCN3CCCCCC3)cc2)c2ccc(O)cc12 | 29.8 µM (active) |  | inactive | 13.3 µM (active) | inactive | 11.9 µM (active) | inactive | 26.6 µM (active) | 
46 | CC1(C)C(=O)N(CO)C(=O)N1CO | inactive |  | inactive | inactive | inactive | inactive | inactive | inactive | 
47 | CCc1ccc(O)c(C(C)(C)C)c1 | inactive |  | inactive | inactive | inactive | inactive | inactive | inactive | 
48 | CSc1ccc2c(c1)N(CCC1CCCCN1C)c1ccccc1S2 (stereo not drawn) | 54.3 µM (active) |  | inactive | 15.3 µM (active) and 29.8 µM (active) | inactive | 5.43 µM (active) and 11.9 µM (active) | inactive | 21.6 µM (active) and 29.8 µM (active) | inactive
49 | c1cc2c3c(c1)ccc1cccc(c13)C2 | inactive |  | inactive | inactive | inactive |  | inactive | inactive | 
50 | CC=O | 32 µM (active) | 0.403 µM (active) |  | 28.6 µM (active) | inactive | 0.0161 µM (active) |  | 28.6 µM (active) | 
51 | CC(=O)Nc1ccc(O)cc1 | inactive |  | inactive | inactive | inactive | inactive | inactive | inactive | 
52 | Nc1ncnc2c1ncn2[C@@H]1O[C@H](COP(=O)(O)O)[C@@H](O)[C@H]1O | inactive |  | inactive | inactive | inactive | inactive |  | inactive | inactive
53 | CNCC[C@H](Oc1cccc2ccccc12)c1cccs1 | 26.6 µM (active) |  | inactive | 26.6 µM (active) | inactive | 2.37 µM (active) | inactive | 33.5 µM (active) | 
54 | C/C=C/c1ccc(OC)c(OC)c1 | inactive |  | inactive | inactive | inactive | inactive | inactive | inactive | 
55 | COC(=O)[C@]1(C)CCC[C@@]2(C)[C@H]1CC=C1C=C(C(C)C)CC[C@@H]12 | inactive |  | inactive | inactive | inactive | inactive | inactive | inactive | 
